Assay in all cases: DAPPL (digital affinity profiling via proximity ligation, sequencing); 10 mM Tris-HCl pH 7.5, 50 mM NaCl, 1 mM DTT, 4% glycerol, room temperature, 30 min; GST-TFs on glutathione beads, 16-mer random dsDNA library, 0.1% formaldehyde crosslink after washing; high values mean tight binding
One test deals with T1, FEV (Homo sapiens, UniProt Q99581 1-238).
T1 sequence: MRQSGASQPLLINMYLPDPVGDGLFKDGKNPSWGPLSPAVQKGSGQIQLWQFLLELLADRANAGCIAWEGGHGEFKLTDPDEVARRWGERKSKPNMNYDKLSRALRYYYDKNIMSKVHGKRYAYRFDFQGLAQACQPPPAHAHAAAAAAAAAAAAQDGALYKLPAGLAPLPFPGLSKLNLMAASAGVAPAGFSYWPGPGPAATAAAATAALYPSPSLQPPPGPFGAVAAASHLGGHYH
As to conditions: protein: recombinant; tags: N-terminal GST; dsDNA, one strand shown. An outline of the steps: (§1)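 Each value of binding signal is a hexamer's read frequency for a factor divided by the same hexamer's frequency in the tag-only sample. Barcoded, bead-captured GST fusions of human transcription factors made in yeast were pooled with that sample and incubated with 200 nmole of a random double-stranded 16-mer DNA library in Tris/NaCl/DTT/glycerol buffer at room temperature for 30 min. Washing, 0.1% formaldehyde crosslinking, proximity ligation, PCR and Illumina NextSeq500 sequencing followed.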

The next test concerns the target ETV5 (Homo sapiens, UniProt P41161 1-510). As to conditions: protein: recombinant; tags: N-terminal GST; dsDNA, one strand shown. In a few lines: as §1
The target in the next test is HSF1 (Homo sapiens, UniProt Q00613 1-529). As to conditions: protein: recombinant; tags: N-terminal GST; chain copies: 3; dsDNA, one strand shown. An outline of the steps:
as §1

In another test the target is T2, SPIC (Homo sapiens, UniProt Q8N5J4 1-248).
T2 sequence: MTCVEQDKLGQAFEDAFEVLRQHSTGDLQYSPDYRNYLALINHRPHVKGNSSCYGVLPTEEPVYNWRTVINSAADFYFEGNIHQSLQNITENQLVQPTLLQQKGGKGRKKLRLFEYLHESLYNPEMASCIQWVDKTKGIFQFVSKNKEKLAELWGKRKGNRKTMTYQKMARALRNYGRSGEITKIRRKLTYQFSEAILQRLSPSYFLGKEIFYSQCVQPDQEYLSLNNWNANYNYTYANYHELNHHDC
The conditions noted are these: protein: recombinant; tags: N-terminal GST; dsDNA, one strand shown. An outline of the steps: as §1

Another test has as its target ELF4 (Homo sapiens, UniProt Q99607 1-663). The conditions noted are these: protein: recombinant; tags: N-terminal GST; dsDNA, one strand shown. An outline of the steps: as §1
The next test concerns the target T3, ELK4 (Homo sapiens, UniProt P28324-2 1-405).
T3 sequence: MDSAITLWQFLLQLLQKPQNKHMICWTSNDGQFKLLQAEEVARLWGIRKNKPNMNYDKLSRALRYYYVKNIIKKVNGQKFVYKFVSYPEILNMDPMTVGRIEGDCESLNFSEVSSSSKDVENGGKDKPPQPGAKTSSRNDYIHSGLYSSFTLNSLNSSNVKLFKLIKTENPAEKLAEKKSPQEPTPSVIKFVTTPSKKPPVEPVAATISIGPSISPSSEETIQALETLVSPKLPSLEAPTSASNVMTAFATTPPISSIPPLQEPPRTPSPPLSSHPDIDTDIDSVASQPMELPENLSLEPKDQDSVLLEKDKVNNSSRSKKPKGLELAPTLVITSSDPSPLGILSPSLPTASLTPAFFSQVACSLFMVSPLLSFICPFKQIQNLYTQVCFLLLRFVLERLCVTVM
The conditions noted are these: protein: recombinant; tags: N-terminal GST; dsDNA, one strand shown. An outline of the steps: as §1

The next test concerns the target T4, ETV2 (Homo sapiens, UniProt O00321 1-342).
T4 sequence: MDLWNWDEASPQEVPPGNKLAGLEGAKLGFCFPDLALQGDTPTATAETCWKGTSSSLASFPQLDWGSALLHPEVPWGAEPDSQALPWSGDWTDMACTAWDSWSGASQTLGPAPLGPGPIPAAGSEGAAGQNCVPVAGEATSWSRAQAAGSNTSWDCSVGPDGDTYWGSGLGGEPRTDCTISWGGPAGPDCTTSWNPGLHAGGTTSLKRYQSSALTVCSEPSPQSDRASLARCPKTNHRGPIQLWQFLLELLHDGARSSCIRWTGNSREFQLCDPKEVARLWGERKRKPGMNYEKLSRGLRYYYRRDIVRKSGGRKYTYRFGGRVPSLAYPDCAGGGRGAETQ
As to conditions: protein: recombinant; tags: N-terminal GST; dsDNA, one strand shown. In a few lines: as §1

A further test deals with T5, ELF3 (Homo sapiens, UniProt P78545 1-371).
T5 sequence: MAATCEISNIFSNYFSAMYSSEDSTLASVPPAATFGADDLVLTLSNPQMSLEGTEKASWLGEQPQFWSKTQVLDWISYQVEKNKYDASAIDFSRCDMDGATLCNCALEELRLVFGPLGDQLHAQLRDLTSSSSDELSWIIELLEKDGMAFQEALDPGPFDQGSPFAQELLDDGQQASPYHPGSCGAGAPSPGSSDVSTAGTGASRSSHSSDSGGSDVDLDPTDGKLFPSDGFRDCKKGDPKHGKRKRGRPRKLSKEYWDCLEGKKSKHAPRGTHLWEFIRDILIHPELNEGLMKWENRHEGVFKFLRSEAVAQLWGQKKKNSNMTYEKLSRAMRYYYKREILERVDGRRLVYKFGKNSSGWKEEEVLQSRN
As to conditions: protein: recombinant; tags: N-terminal GST; dsDNA, one strand shown. In a few lines:
as §1

In the next test the target is CRX (Homo sapiens, UniProt O43186 1-299). As to conditions: protein: recombinant; tags: N-terminal GST; dsDNA, one strand shown. In a few lines:
as §1

For the next test, the target named is ETV1 (Homo sapiens, UniProt P50549 1-477). As to conditions: protein: recombinant; tags: N-terminal GST; dsDNA, one strand shown. An outline of the steps: as §1
A further test addresses T6, ERF (Homo sapiens, UniProt P50548 1-548).
T6 sequence: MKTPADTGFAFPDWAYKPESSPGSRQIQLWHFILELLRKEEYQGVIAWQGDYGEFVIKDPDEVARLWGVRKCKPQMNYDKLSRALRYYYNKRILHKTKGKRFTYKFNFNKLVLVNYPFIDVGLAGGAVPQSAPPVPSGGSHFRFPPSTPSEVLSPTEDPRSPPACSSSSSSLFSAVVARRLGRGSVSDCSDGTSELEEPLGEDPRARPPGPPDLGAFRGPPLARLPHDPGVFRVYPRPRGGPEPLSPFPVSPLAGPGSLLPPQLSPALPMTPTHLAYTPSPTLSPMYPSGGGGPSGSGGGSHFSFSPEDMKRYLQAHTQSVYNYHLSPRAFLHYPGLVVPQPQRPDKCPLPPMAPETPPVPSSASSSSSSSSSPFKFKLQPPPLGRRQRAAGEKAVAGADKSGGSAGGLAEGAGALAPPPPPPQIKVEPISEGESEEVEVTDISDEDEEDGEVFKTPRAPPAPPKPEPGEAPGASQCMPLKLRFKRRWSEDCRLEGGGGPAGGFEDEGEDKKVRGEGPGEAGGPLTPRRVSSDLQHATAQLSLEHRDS
As to conditions: protein: recombinant; tags: N-terminal GST; dsDNA, one strand shown. In a few lines: as §1

Another test has as its target T7, ETV3L (Homo sapiens, UniProt Q6ZN32 1-361).
T7 sequence: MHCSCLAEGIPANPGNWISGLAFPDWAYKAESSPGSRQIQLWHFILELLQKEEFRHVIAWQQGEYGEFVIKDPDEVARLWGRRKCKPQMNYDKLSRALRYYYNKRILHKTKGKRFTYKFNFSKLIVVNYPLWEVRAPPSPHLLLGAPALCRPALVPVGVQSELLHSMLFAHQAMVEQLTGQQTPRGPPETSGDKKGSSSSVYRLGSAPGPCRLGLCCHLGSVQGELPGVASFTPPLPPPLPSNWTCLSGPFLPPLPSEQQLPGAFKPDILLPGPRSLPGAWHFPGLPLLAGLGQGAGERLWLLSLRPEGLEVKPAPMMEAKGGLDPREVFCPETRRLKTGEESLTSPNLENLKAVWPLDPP
The conditions noted are these: protein: recombinant; tags: N-terminal GST; dsDNA, one strand shown. In a few lines: as §1

Another test concerns the target T8, ETS2 (Homo sapiens, UniProt P15036 1-469).
T8 sequence: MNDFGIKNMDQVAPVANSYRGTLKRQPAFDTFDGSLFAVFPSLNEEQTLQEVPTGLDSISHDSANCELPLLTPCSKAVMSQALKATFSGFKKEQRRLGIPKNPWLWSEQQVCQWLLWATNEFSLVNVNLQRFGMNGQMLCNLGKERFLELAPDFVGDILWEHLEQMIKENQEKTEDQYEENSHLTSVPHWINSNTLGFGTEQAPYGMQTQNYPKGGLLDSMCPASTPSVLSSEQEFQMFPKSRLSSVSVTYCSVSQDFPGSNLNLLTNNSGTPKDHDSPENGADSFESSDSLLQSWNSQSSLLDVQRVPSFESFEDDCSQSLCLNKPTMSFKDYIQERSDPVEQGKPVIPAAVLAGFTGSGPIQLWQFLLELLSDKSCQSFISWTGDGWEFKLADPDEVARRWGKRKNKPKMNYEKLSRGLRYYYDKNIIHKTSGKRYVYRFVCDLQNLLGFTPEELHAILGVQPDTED
The conditions noted are these: protein: recombinant; tags: N-terminal GST; dsDNA, one strand shown. In a few lines:
as §1

The target in another test is T9, SPDEF (Homo sapiens, UniProt O95238 1-335).
T9 sequence: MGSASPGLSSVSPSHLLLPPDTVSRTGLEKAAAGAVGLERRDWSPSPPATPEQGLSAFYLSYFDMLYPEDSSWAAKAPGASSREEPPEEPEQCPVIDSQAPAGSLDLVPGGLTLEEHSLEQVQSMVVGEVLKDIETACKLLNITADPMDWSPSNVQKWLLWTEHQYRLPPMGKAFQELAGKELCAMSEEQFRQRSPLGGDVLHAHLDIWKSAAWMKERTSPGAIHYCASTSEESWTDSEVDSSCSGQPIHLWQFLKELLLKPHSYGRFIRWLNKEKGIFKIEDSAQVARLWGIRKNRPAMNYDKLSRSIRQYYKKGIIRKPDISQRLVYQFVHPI
As to conditions: protein: recombinant; tags: N-terminal GST; dsDNA, one strand shown. An outline of the steps: as §1

The next test has as its target T10, ETV7 (Homo sapiens, UniProt Q9Y603 1-341).
T10 sequence: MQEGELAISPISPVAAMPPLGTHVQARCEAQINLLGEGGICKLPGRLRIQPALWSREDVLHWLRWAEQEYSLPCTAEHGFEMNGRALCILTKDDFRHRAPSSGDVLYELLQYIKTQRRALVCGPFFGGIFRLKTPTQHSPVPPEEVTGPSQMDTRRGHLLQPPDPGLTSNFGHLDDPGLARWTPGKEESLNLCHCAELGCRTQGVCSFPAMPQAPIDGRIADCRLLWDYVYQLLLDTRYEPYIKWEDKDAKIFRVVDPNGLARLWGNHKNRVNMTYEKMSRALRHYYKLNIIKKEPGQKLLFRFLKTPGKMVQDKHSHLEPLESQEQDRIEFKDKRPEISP
As to conditions: protein: recombinant; tags: N-terminal GST; dsDNA, one strand shown. In a few lines: as §1

The target of a further test is T11, ELF5 (Homo sapiens, UniProt Q9UKW6-2 1-255).
T11 sequence: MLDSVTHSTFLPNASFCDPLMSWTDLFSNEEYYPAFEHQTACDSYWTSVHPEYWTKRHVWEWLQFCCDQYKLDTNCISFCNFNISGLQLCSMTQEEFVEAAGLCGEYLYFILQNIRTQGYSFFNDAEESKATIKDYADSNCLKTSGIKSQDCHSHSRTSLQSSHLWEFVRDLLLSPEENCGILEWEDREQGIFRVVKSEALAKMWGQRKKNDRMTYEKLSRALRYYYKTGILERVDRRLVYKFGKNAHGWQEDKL
As to conditions: protein: recombinant; tags: N-terminal GST; dsDNA, one strand shown. In a few lines: as §1

The target in a further test is T12, ETV3 (Homo sapiens, UniProt P41162-2 1-143).
T12 sequence: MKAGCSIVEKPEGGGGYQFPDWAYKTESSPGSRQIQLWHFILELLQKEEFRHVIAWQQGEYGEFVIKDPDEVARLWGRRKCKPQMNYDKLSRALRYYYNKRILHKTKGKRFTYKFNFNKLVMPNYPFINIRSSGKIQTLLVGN
The conditions noted are these: protein: recombinant; tags: N-terminal GST; dsDNA, one strand shown. An outline of the steps:
as §1

The next test deals with ETV6 (Homo sapiens, UniProt P41212 1-452). The conditions noted are these: protein: recombinant; tags: N-terminal GST; dsDNA, one strand shown. In a few lines: as §1

In paper PMC7862700, “An all-to-all approach to the identification of sequence-specific readers for epigenetic DNA modifications on cytosine” one finds binding signal data, which are given here for one sequence.

Sequence of ETV5 (P41161 whole entry): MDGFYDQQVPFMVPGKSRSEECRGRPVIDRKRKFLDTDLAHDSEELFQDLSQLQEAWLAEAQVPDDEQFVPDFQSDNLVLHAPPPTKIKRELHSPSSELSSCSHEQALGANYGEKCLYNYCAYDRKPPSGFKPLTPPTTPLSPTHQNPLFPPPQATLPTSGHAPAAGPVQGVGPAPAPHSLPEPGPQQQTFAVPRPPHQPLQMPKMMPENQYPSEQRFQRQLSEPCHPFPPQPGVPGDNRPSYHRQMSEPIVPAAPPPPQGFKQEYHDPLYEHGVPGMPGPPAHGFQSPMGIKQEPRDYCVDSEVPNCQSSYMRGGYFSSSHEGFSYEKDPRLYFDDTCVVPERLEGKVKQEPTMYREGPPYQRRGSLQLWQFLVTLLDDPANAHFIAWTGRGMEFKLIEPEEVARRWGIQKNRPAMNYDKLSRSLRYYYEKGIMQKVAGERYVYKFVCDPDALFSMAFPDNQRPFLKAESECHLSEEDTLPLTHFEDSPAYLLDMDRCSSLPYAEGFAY
Sequence of ETV1 (P50549 whole entry): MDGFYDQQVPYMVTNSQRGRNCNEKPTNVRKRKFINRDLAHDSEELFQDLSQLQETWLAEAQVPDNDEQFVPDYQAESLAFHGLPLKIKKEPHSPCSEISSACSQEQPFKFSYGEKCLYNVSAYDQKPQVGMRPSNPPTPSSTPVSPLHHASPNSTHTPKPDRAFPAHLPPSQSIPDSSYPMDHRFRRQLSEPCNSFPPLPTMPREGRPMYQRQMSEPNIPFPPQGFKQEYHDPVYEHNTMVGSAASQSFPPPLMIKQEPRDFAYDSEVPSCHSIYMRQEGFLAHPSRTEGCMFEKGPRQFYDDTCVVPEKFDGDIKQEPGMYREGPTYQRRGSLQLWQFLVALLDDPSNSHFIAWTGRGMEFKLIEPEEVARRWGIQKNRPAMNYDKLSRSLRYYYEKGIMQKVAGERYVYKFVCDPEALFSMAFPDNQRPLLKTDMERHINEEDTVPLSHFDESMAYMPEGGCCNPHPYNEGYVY
Sequence of HSF1 (Q00613 whole entry): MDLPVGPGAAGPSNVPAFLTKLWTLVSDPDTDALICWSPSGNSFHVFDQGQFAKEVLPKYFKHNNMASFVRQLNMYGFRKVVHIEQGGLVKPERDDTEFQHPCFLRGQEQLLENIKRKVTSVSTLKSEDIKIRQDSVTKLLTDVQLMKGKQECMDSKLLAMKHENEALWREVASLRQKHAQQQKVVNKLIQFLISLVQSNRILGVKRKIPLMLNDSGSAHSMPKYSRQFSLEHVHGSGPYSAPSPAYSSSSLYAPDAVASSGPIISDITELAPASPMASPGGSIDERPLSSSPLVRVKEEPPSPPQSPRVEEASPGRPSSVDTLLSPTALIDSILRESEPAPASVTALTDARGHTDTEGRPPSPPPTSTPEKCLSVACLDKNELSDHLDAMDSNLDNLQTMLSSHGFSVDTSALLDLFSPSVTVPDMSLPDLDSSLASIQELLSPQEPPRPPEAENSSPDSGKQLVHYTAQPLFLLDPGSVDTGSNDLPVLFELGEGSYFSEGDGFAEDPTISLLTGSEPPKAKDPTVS
Sequence of ETV6 (P41212 whole entry): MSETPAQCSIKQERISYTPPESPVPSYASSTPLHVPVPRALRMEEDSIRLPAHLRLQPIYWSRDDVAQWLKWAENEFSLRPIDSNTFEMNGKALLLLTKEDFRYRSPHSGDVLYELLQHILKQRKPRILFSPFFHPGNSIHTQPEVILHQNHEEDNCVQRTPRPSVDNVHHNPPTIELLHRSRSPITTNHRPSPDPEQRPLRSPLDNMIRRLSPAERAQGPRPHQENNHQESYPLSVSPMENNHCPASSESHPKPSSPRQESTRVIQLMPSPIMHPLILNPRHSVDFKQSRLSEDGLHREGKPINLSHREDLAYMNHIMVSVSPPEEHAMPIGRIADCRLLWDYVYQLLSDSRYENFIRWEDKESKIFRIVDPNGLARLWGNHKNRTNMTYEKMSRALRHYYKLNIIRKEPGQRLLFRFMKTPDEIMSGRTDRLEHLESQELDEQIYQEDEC
Sequence of CRX (O43186 whole entry): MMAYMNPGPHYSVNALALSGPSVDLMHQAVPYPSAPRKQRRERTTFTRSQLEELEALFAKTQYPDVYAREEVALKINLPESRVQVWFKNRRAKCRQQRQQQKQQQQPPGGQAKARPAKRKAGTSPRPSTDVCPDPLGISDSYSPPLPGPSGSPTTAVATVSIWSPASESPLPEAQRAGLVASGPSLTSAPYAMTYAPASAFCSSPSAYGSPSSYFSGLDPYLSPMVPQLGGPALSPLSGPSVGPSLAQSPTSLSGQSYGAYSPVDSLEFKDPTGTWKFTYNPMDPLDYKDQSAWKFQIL
Sequence of ELF4 (Q99607 whole entry): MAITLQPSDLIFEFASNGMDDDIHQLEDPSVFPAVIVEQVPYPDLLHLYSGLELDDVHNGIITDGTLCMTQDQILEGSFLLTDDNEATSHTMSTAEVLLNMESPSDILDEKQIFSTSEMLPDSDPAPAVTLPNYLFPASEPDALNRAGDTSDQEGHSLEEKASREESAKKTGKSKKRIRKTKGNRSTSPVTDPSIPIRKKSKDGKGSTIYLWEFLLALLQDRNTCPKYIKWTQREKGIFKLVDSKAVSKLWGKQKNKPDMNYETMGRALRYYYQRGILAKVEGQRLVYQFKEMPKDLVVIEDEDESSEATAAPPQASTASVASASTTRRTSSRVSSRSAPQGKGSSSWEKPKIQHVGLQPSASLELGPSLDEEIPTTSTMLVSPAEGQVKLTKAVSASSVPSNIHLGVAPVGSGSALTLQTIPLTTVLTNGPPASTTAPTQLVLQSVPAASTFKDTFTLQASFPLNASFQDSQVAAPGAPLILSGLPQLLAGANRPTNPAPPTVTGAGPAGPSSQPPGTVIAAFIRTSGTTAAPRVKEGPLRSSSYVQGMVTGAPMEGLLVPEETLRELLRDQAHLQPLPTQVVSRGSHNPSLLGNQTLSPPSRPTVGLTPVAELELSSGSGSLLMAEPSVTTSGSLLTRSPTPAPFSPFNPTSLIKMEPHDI

With TCTTGT, the binding signal is 1.52 fold enrichment (6-mer frequency, TF over GST control) with FEV; 1.49 fold enrichment (6-mer frequency, TF over GST control) with ETV5; 1.55 fold enrichment (6-mer frequency, TF over GST control) in the test with HSF1; 1.39 fold enrichment (6-mer frequency, TF over GST control) with SPIC; 1.66 fold enrichment (6-mer frequency, TF over GST control) in the test with ELF4; 1.49 fold enrichment (6-mer frequency, TF over GST control) with ELK4. The binding signal with ETV2 was 1.4 fold enrichment (6-mer frequency, TF over GST control); in the test with ELF3, 1.55 fold enrichment (6-mer frequency, TF over GST control); in the test with CRX, 1.48 fold enrichment (6-mer frequency, TF over GST control); with ETV1 it was 1.57 fold enrichment (6-mer frequency, TF over GST control); with ERF it was 1.68 fold enrichment (6-mer frequency, TF over GST control); in the test with ETV3L, 1.61 fold enrichment (6-mer frequency, TF over GST control). The binding signal was 1.47 fold enrichment (6-mer frequency, TF over GST control) with ETS2; 1.57 fold enrichment (6-mer frequency, TF over GST control) with SPDEF; 1.57 fold enrichment (6-mer frequency, TF over GST control) with ETV7; 1.42 fold enrichment (6-mer frequency, TF over GST control) with ELF5; 1.5 fold enrichment (6-mer frequency, TF over GST control) in the test with ETV3; 1.48 fold enrichment (6-mer frequency, TF over GST control) with ETV6.
